Experimental data published in PubChem BioAssay AID1076 (NMMLSC, 2008).
Activity calls are given as the source filed them.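 Rule for the calls: active = cell event count below 40, meaning activity score above 60 where score is 100 minus count; inactive = the rest.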

Experiment: cytotoxicity in LNCaP prostate cells – cell-based, cell event count, single point, cytotoxicity control for prostate differentiation activator project, confirmation (AID 1076);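 note: counts scatter-gated live cells after medium removal discards detached dead cells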
Settings: LNCaP cell loss, flow cytometry event count, 4 d, stronger effect = lower value

Row | SMILES | cell event count (at 100 µM) | cell event count (event count, at 10 µM)
1 | CCOc1nc(-c2ccccc2O)nc2ccccc12 | 252 (inactive) | 250
2 | Cc1oc(-c2ccc(Cl)cc2)nc1CN1CCC(C(=O)NCCCN2CCCC2=O)CC1 | 51 (inactive) | 115
3 | CCN(CC)CCCNC(=O)c1cc(-c2ccc(Cl)c(Cl)c2)on1 | 22 (inactive) | 165
4 | CCOC(=O)N1CCN(S(=O)(=O)c2ccc(C(=O)Nc3nc4ccccc4s3)cc2)CC1 | 145 (inactive) | 172
5 | Cc1cc(=O)n2nc(N3CCCC(C(=O)NCc4ccco4)C3)sc2n1 (centres undefined) | 325 (inactive) | 102
6 | O=C(CN1CCN(Cc2ccc3c(c2)OCO3)CC1)N1CCc2[nH]c3ccc(F)cc3c2C1 | 24 (inactive) | 234
7 | Cc1ccccc1-c1nc(CN2CCCC(C(=O)NCc3cccnc3)C2)c(C)o1 (centres undefined) | 124 (inactive) | 135
8 | COc1ccc(S(=O)(=O)Nc2ccc(F)c(Cl)c2)cc1OC | 18 (inactive) | 144
9 | O=C(c1ccc2c(c1)OCCO2)N1CCCCC1 | 65 (inactive) | 81.5
10 | CCCc1ccc(Oc2cn[nH]c2-c2ccc(O)c(C)c2O)cc1 | 5 (inactive) | 106
11 | O=C(CSc1nc2sc3c(c2c(=O)n1-c1ccccc1)CCCC3)NCc1ccco1 | 25 (inactive) | 104
12 | CCOc1ccccc1NC(=O)CCC(=O)O | 239 (inactive) | 200
13 | Cc1ccc(NC(=O)CCNS(=O)(=O)c2ccc3c(c2)oc(=O)n3C)c(C)c1 | 350 (inactive) | 129
14 | Cc1oc(-c2ccc(Cl)cc2)nc1CN1CCCC(C(=O)N2CCN(C(=O)c3ccco3)CC2)C1 (centres undefined) | 19 (inactive) | 120
15 | Cc1ccc2[nH]c(=O)c3cc(C(=O)N(C)Cc4ccco4)sc3c2c1 | 72 (inactive) | 456
16 | O=C(CCCCCn1c(=O)[nH]c2ccccc2c1=O)NCCCN1CCN(c2ccccc2F)CC1 | 18 (inactive) | 336
17 | O=C(NCc1ccc(Cl)cc1)c1noc2c1CCCC2 | 311 (inactive) | 380
18 | O=C(COc1ccc(S(=O)(=O)N2CCCC2)cc1Cl)NC1CC1 | 355 (inactive) | 328
19 | CCN(CC)CCNC(=O)c1ccc(N2CCCCC2)c(NS(=O)(=O)c2ccc(C)cc2)c1 | 17 (inactive) | 197

Row | SMILES | cell event count (at 100 µM) | cell event count (event count, at 10 µM)
20 | Cc1ccccc1-c1nc(CN2CCC(C(=O)N3CCN(c4ccccn4)CC3)CC2)c(C)o1 | 73 (inactive) | 190
21 | Cc1ccccc1OCc1nc(-c2ccc(NC(=O)c3ccc4c(c3)OCO4)cc2)no1 | 31 (inactive) | 154
22 | Cc1ccc(NC(=O)N2CCCN(Cc3ccc(F)cc3)C2)cc1C | 13 (inactive) | 142
23 | O=C(NCCCN1CCN(c2ccccc2F)CC1)C1CCC(=O)N1C1CCCCC1 (centres undefined) | 388 (inactive) | 282
24 | Cc1cc(NC(=O)c2noc3c2CCc2ccccc2-3)n(-c2ccccc2)n1 | 146 (inactive) | 367
25 | CCCS(=O)(=O)N1CCCC(C(=O)NCCCN2CCN(c3ccc(F)cc3)CC2)C1 (centres undefined) | 49 (inactive) | 47
26 | CCOC(=O)c1c(NCc2ccc3c(c2)OCO3)c2ccccc2[nH]c1=O | 39 (inactive) | 357
27 | CCCCOC(=O)CSc1nc2c(cc1C#N)C(=O)CC(C)(C)C2 | 203 (inactive) | 194
28 | COc1ccc(-c2noc(-c3cc(Cl)ccc3Cl)n2)cc1OC | 77 (inactive) | 110
29 | Cc1oc(-c2ccc(Cl)cc2)nc1CN1CCCC(C(=O)NCCCN2CCCC2=O)C1 (centres undefined) | 43 (inactive) | 258
30 | CCCS(=O)(=O)N1CCCC(C(=O)NCCCN2CCN(c3ccccc3F)CC2)C1 (centres undefined) | 110 (inactive) | 168
31 | CCC(=O)N(Cc1ccco1)c1nc(-c2cc(OC)ccc2OC)cs1 | 227 (inactive) | 158
32 | Cc1cc(=O)oc(C)c1C(=O)NCCCN1CCN(c2ccccc2F)CC1 | 232 (inactive) | 308
33 | Cc1cc(C)nc(N2CCC(C(=O)Nc3ccc(Oc4ccccc4)cc3)CC2)n1 | 145 (inactive) | 398
34 | COc1ccc(-c2cc(-c3ccc(F)cc3)nc(N3CCN(C)CC3)n2)cc1 | 3 (inactive) | 118
35 | Cc1ccc(Oc2ccc(S(=O)(=O)N3CCOCC3)cc2C(N)=O)c(-n2nc3ccccc3n2)c1 | 5 (inactive) | 126
36 | Cc1ccccc1-c1nc(CN2CCC(C(=O)NCCCN3CCOCC3)CC2)c(C)o1 | 38 (inactive) | 126
37 | CCOc1ccc(OCC)c(NC(=O)C2CCCN(S(=O)(=O)c3c(C)noc3C)C2)c1 (centres undefined) | 187 (inactive) | 260
